This is a sample that favours compounds with a hit; in the whole collection about 10% have one here.
KB-V1 MDR tox: qHTS assay for MDR1-selective chemotherapeutics: Primary screen using the drug-selected MDR subline cells KB-V1; KB-V1 MDR cells viability, CellTiter-Glo, 72 h; Potency, µM (top dose mostly 46.1 µM), hits mostly cytotoxic; 3.4% of 400,000 active; also: nearly all actives have a fitted effect of over 60% in size
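KB-V1 MDR subline cells in DMEM (phenol-red free, 10% FBS) exposed to compounds in qHTS concentration series for 72 h at 37 degrees C. Viability read by CellTiter-Glo luminescence; concentration-effect curves fitted after normalization and correction.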
MCF10A rerep: A quantitative high throughput screen for small molecules that induce DNA re-replication in MCF 10a normal breast cells. 2.9% of 350,000 active. Potency, µM (titrated, usually from 46.1 µM), most hits filed as activators. MCF 10A DNA re-replication, Hoechst nuclear intensity, 48 h. AID 624296, 2012; also: nearly all actives have a fitted effect of over 50% in size
SW480 rerep: A quantitative high throughput screen for small molecules that induce DNA re-replication in SW480 colon adenocarcinoma cells; SW480 DNA re-replication, Hoechst DNA content imaging, 48 h; Potency, µM (titrated, usually from 46.1 µM), usual class: activators; 1.8% of 340,000 active; also: nearly all actives have a fitted effect of over 55% in size
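Per well, 250 cells were exposed to pinned compound for 48 hr. Nuclear DNA was visualised with Hoechst (40 min, 37 C) and total object intensity recorded by fluorescence scanning.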
RORgamma inh: qHTS for inhibitors of ROR gamma transcriptional activity; Potency, µM (series often up to 53.6 µM), most hits filed as inhibitors; Drosophila S2 Gal4-RORgamma UAS-luciferase reporter, 20 h; AID 2551, 2010; 5.4% of 310,000 active; also: nearly all actives have a fitted effect of over 60% in size
Target sequence (P51450 whole entry, looked up, the tested form may be a part): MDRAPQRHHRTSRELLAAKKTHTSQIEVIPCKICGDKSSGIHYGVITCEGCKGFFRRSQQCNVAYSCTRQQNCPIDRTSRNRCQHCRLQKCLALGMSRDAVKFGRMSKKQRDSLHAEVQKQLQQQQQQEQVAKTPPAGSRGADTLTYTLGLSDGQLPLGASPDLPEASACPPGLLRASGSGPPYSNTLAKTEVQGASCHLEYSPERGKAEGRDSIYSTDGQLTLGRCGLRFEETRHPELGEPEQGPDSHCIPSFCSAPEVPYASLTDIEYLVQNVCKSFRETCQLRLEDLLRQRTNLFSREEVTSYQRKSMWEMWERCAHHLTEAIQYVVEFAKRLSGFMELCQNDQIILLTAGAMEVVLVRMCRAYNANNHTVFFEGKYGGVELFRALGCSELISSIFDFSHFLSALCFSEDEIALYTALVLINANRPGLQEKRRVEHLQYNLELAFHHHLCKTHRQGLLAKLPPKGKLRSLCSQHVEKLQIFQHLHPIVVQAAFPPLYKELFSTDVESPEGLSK
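Compounds are pin-transferred onto Drosophila Schneider cells expressing a copper-inducible Gal4–ROR gamma transactivation domain fusion. After 1 hr, copper sulfate is added to 700 uM final; luciferase is read 20 hr later.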
Gal4-VP16 FLuc: VP16 counterscreen qHTS for inhibitors of ROR gamma transcriptional activity. Drosophila S2 Gal4-VP16 UAS-luciferase, luminescence, 20 h. Potency, µM (series often up to 53.6 µM), usual class: inhibitors. 3.5% of 310,000 active;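 also: Gal4-VP16 expression switched on by copper sulfate through the metallothionein promoter; nearly all actives have a fitted effect of over 50% in size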
KB-3-1 cytotox: qHTS assay for MDR1-selective chemotherapeutics: Primary screen using the parental adenocarcinoma cell KB-3-1 | KB-3-1 viability, CellTiter-Glo ATP luminescence, 72 h | Potency, µM (doses to about 46.1 µM), hits mostly cytotoxic | 1.4% of 400,000 active | AID 1347075, 2019; also: nearly all actives have a fitted effect of over 60% in size
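Using CellTiter-Glo luminescence, growth of non-resistant KB-3-1 adenocarcinoma cells is assessed 72 h after pin-tool compound addition at 37 °C. Normalized responses across the concentration series yield fitted curves.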
Hits are given with their value; 0 = inactive; ? = inconclusive; - = no result given; ! = a repeat was not active; [ ] = dose if it differs, or a comment. Calls follow the shape of the dose curve; as a rule, active = well fitted curve in the direction sought with a large enough effect; inconclusive = small, poorly fitted or top-dose-only effect, or another doubt; inactive = no such curve, though single readings can be large; an effect the other way counts as inactive or inconclusive.

SMILES | KB-V1 MDR tox | MCF10A rerep | SW480 rerep | RORgamma inh | Gal4-VP16 FLuc | KB-3-1 cytotox
COCCNC(=O)CSc1nnc(-c2ccc(OC)c(OC)c2)c(-c2ccc(OC)c(OC)c2)n1 | 0 | - | - | - | - | 0
Cc1ccc(/C=C2/NC(=O)[C@H](C)NC2=O)cc1 | 0 | 0 | 0 | 0 | 0 | 0
CCCCNC(=O)c1ccc2nc(CC)c(N(CC)CCOC)n2c1 | 0 | - | - | - | - | 0
Cc1ccc(C)c(S(=O)(=O)N/N=C2/CCCc3ccccc32)c1 | 0 | ? | 0 | 0 | 0 | 0
CCOCCCn1c(=NC(=O)c2cccs2)c(C#N)cc2c(=O)n3cccc(C)c3nc21 | ? | 9.2µM | ? | 0 | 0 | 0
CCCn1c(NC(=O)c2ccc(Cl)c(S(=O)(=O)N3CCCC3)c2)nc2ccccc21 | ? | 0 | 0 | 1.58µM | 3.55µM | ?
CC(=O)NCCNc1ncncc1-c1ccc(N(C)C)cc1 | - | - | - | ? | 0 | -
Cc1ccc2nc(NC(=O)c3cc(-c4ccco4)nc4ccccc34)sc2c1 | ? | 16µM | 0 | 18µM | ? | ?
COc1ccc(-c2c(-c3ccc4c(c3)OCO4)noc2C)cn1 | ? | 0 | 0 | 0 | 0 | ?
COc1ccc(-c2noc(CSc3nc(-c4ccccc4)cc(=O)[nH]3)n2)cc1OC | 0 | ? | 0 | ? | ? | 0
Cc1ccc(Cl)c(OCCCCN(C)Cc2ccccc2)c1 | 21µM | 0 | 0 | 0 | 0 | 0
CC(C)CC(=O)NC(c1cccs1)c1ccc2cccnc2c1O (stereo not drawn) | 0 | ? | 0.82µM | 0 | 0 | ?
COCCNC(=S)N/N=C(\C)c1ccc(Cl)c(Cl)c1 | 0 | 0 | 0 | 2.82µM | 4.47µM | 0
CCCN1C(=O)C(O)(C2COC(C)(C)CC2=O)c2ccccc21 (stereo not drawn) | 0 | 0 | ? | 0 | 0 | 0
CCOc1ccc(OCC)c(S(=O)(=O)NCc2ccccc2)c1 | 0 | 0 | 0 | 0 | 0 | 0
COC(=O)c1ccc(NC(=O)Cn2ccn3nc(-c4ccc(OC)cc4)cc3c2=O)cc1 | 0 | - | - | - | - | 0
Cc1noc(NS(=O)(=O)c2ccc(NC(=O)CC(C)C)cc2)c1C | 0 | 0 | 0 | 0 | 0 | 0
COc1ccccc1NC(=S)N(Cc1ccc(C)cc1)Cc1cccnc1 | 0 | 0 | 0 | 7.94µM | 0[10 µM] | 0
CCCCn1c(SCC(=O)NCc2ccco2)nc2ccc(N3CCOCC3)cc2c1=O | 2.1µM | ? | 0 | 6.3µM | 18µM | 0
CCc1ccc(N2CC(c3nnc(NC(=O)c4ccco4)s3)CC2=O)cc1 (stereo not drawn) | 0 | - | - | - | - | 0
COc1ccc(C(=O)NC(c2ccc(Cl)cc2)c2cc(Cl)c3cccnc3c2O)cc1 (stereo not drawn) | ? | - | - | - | - | 0
COCc1cc(CN2CCCC2)c(O)c2ncccc12 | ? | 0 | 0 | 10µM | 8.91µM | ?
O=C1/C(=C\c2cc([N+](=O)[O-])ccc2O)SC(=S)N1Cc1ccc(Cl)cc1 | 23.1µM | ? | 0 | 0 | ? | ?
O=C(N/N=C/c1ccc(N2CCOCC2)o1)c1cccc(F)c1 | ? | ? | ? | 11.2µM | 12.6µM | 0
Cc1ccc(Nc2ncnc3ccccc23)cc1 | ? | 0 | 0 | 0 | 0 | 0
SMILES | KB-V1 MDR tox | MCF10A rerep | SW480 rerep | RORgamma inh | Gal4-VP16 FLuc | KB-3-1 cytotox
O=S1(=O)N=C(Sc2cccc3cccnc23)c2ccccc21 | ? | - | - | - | - | 9.2µM
CCOC(=O)N1CCN(CCC(=O)c2ccc(Cl)cc2)CC1 | ? | ? | ? | 0 | ? | 20.6µM
CCNc1nc(CN2CCOCC2)nc2sc3c(c12)CCC3 | 0 | 0 | 0 | ? | 0 | 0
Cc1noc(C)c1-c1ccc2ncnc(NCc3cc(F)cc(F)c3)c2c1 | - | - | - | 0 | 0 | -
CCc1cc(=O)oc2cc(OS(C)(=O)=O)ccc12 | 0 | 0 | 0 | - | - | 0
COc1ccc(OC)c(Nc2nc(=O)c3cccnc3s2)c1 | ? | 0 | 0 | 4.5µM | 3.2µM | 0
O=C(Nc1ccc(Nc2ccccc2)cc1)c1c(F)c(F)c(F)c(F)c1F | ? | 0 | 0 | 0[1.91 µM] | ? | 0
Cc1ccccc1-c1noc(N)c1C#N | ? | 16µM | 5.2µM | 5.6µM | ? | 0
N#Cc1c(-c2ccccc2)nc(SCC(=O)N2c3ccccc3Sc3ccccc32)[nH]c1=O | 0 | 21µM | 0 | 0 | 0 | 0
CN(C)c1cccc(/C=C(\C#N)c2ccccc2)c1 | ? | ? | ? | 0 | 0 | 5.8µM
CCC(=O)Nc1cc(-c2nn(C)c(=O)c3ccccc23)ccc1OC | 11.6µM | 0 | 0 | 0 | ? | 0
COc1ccc(-c2cc(=O)c3c(C)cc(O)cc3o2)cc1 | 2.59µM | 0 | 0 | - | - | 0
CCc1ccccc1OCC(=O)NC1CCCC1 | 13µM | 0 | 0 | 0 | 0 | 0
CC(=O)NC1C(O)O[C@H](C(=O)O)[C@@H](O)[C@@H]1O (stereo partly drawn) | - | - | - | 0 | 0 | -
Cc1c(Br)cccc1NC(=O)C1(C)CCN1CCc1ccccc1 (stereo not drawn) | 0 | - | - | - | - | ?
Cc1ccn(-c2ccc(NC(=O)c3cccs3)cc2)n1 | 11.6µM | ? | 0 | 0 | 0 | 20.6µM
COc1ccc(C(=O)c2cn(Cc3cccc(C)c3)c3cc4c(cc3c2=O)OCO4)cc1 | 0 | - | - | - | - | 0
CCOC(=O)c1cc(C#N)c(N2CCN(C(=O)c3ccccc3)CC2)nc1C(F)(F)F | 20.6µM | 0 | 14.6µM | 0 | 0 | 0
CCCOc1cccc(C(=O)NC(=S)Nc2cccc(C(F)(F)F)c2)c1 | 0 | 0 | ? | 10µM | ? | 0
CCOc1ccc(OCC)c(NC(=O)Cn2ncc3c4ccccc4n(Cc4ccccc4)c3c2=O)c1 | ? | - | - | - | - | 0
CCCN1C(=O)CC(c2ccc(OC)c(OC)c2)C1=O (stereo not drawn) | 0 | - | - | - | - | 0
N=c1c(C(=O)NCC2CCCO2)cc2c(=O)n3ccccc3nc2n1Cc1ccc(Cl)cc1 (stereo not drawn) | 0 | ? | 0.58µM | 0 | 0 | ?
Cn1c(C(C#N)C(=O)c2sc3ccccc3c2Cl)nc2ccccc21 (stereo not drawn) | ? | 0 | 0 | 1.8µM | 4.5µM | 0
Cc1ccc(C(=O)N/C(=C\c2ccc(-c3cccc([N+](=O)[O-])c3)o2)C(=O)NCCCN(C)C)cc1 | 0 | 0 | 0 | 0 | 0 | ?
C/C(=N\NC(=O)c1ccoc1C)c1cccc2ccccc12 | ? | ? | 0 | 12.6µM | 0 | 0

Source: PubChem (National Center for Advancing Translational Sciences (NCATS))
